From article PMC4336329 (PLoS ONE, 2015)
The campaign covered roughly 310,000 compounds. About 14,000 (4.5%) showed an effect of 50% or more. The effect is printed as a negative number. The sample holds strong results, similar compounds and a random draw of the others, so the mix is not that of the screen.

Biological target: human ether-à-go-go-related gene (hERG) potassium channel (human, UniProt Q12809)
Assay: primary screen, population patch clamp on CHO cells stably expressing hERG; higher = less effect of the substance
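Further: peak tail current of the secondary pulse compared with the same well before compound.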

human ether-à-go-go-related gene (hERG) potassium channel, sequence (Q12809 whole entry, looked up): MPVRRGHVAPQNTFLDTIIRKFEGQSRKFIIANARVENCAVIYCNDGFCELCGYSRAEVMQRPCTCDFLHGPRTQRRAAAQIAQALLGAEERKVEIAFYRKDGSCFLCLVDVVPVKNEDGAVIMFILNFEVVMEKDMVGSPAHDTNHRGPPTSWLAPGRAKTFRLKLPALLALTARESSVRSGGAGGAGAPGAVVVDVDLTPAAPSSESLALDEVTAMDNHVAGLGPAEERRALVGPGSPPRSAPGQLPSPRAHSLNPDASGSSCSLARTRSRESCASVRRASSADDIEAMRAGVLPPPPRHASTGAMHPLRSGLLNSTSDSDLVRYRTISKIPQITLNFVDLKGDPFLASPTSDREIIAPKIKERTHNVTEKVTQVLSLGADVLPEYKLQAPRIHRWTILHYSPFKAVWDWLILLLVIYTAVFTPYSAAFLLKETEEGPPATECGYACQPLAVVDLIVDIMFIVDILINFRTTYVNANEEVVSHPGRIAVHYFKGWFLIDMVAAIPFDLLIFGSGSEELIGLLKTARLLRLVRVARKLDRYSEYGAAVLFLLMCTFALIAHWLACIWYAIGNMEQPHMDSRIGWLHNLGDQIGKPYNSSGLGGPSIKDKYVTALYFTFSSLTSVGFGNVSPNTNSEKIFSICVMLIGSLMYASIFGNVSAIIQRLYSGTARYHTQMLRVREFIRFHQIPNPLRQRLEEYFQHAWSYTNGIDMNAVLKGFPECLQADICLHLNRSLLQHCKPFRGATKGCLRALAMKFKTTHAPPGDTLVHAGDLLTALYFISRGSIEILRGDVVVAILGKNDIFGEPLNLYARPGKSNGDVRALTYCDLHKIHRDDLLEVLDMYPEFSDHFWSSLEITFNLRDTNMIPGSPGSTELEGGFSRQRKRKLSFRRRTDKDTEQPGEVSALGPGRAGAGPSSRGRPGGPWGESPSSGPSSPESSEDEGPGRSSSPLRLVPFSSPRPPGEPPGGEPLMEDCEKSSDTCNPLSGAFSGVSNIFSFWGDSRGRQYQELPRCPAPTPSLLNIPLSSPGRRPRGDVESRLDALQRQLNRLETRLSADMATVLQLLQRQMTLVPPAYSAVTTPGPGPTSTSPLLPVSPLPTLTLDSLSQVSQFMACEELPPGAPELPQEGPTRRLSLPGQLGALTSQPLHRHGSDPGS

SMILES | hERG current change (%, negative = inhibition) at 10uM
COc1ccc2c(c1OC)CN1CCc3cc4c(cc3[C@H]1C2)OCO4 | -1.81%
NC(=O)c1ccc(NC(=O)CN2CCN(c3ccccc3)CC2)cc1 | 12.6%
Cn1c(CCNC(=O)c2ccco2)nc2cc(NS(=O)(=O)c3ccccc3)ccc21 | -6.01%
COC(=O)C1C(=O)N2CCCSC2=C(C#N)C1c1cccs1 (stereo not drawn) | 1.49%
CCCCN(C(=O)c1ccc2ccccc2c1)c1c(N)n(CCCC)c(=O)[nH]c1=O | 8.11%
CC1=CC(C)(C)Nc2ccc(OC(=O)c3ccco3)cc21 | -0.0756%
O=C(NNC(=O)c1cc(-c2ccc(Cl)cc2Cl)nc2ccccc12)Nc1ccccc1 | 1.72%
S=c1[nH]nc(Cc2cccs2)n1-c1ccccc1 | 16.2%
Cc1ccc2c(c1)C(=C(C#N)C#N)C(=O)N2CCN1CCOCC1 | -38.6%
C/C(=C\c1ccccc1)CN1CCN(C)CC1 | 16.2%
CCCCn1c(N)c(N(CC)C(=O)c2cccc(OCc3ccccc3)c2)c(=O)[nH]c1=O | -9.67%
CC(C)(C)c1ccc(C(=O)N2CCN(c3ccc(N4CCOCC4)nn3)CC2)cc1 | -49.3%
CCCNC(=O)c1ccc(S(=O)(=O)c2ccc(OC)cc2)c([N+](=O)[O-])c1 | -31.2%
O=C(Cc1cccs1)N1CCN(c2nc(-c3ccc(Cl)cc3)cs2)CC1 | -8.73%
COc1ccc(/C=N/OCC(=O)N2CC3(C)CC2CC(C)(C)C3)cc1 (stereo not drawn) | -56%
COc1ccc(SC[C@H](Cc2ccccc2)N2CCN(CCc3ccccc3)CCC2=O)cc1 | -74.6%
Cc1ccc(S(=O)(=O)N(C)C)cc1NC(=S)N1CCc2ccccc21 | 11.5%
O=C(COC(=O)c1cc([N+](=O)[O-])ccc1NCCO)c1ccccc1 | -15.9%
O=C(c1cn(Cc2ccccc2)nc1-c1cccnc1)N1CCN(Cc2c(F)cccc2Cl)CC1 | -4.33%
CCn1ccnc1CN1CCN(CCC(C)C)C(CCO)C1 (stereo not drawn) | 18.9%
CCn1c(SCC(=O)Nc2nc(C)cs2)nnc1-c1ccoc1C | -1.96%
OC(CNC1CCCCC1)C(F)(F)F (stereo not drawn) | -2.73%
CS(=O)(=O)Nc1ccc(C(=O)NCc2ccco2)cc1 | 0.221%
CC1CN(CCc2ccccc2)c2nc3c(c(=O)[nH]c(=O)n3C)n2C1 (stereo not drawn) | -35.9%
CCn1c(SCC(=O)Nc2ccc(OCc3ccccc3)cc2)nnc1-c1ccco1 | -0.171%
COc1ccc(C(=O)NC(C)C2CC3CCC2C3)cc1 (stereo not drawn) | 2.42%
O=C(CN(c1ccccc1)S(=O)(=O)c1ccc(Cl)cc1)Nc1ccccc1C(=O)N1CCCC1 | -54.2%

SMILES | hERG current change (%, negative = inhibition) at 10uM
COc1ccc(Nc2ncnc3c2c(C)c(C)n3CCCN(C)C)cc1 | -32.7%
Cc1cc(O)c(/C=N/Nc2cccc(Cl)c2)c(=O)o1 | 1.55%
CC1(C)NC(=O)N(CC(=O)N2CCN(c3cccc(Cl)c3)CC2)C1=O | -6.67%
O=C(NC(=S)NCc1ccc(-c2nc3ccccc3s2)cc1)c1ccco1 | 34%
CNC(=O)CCN(Cc1ccco1)S(=O)(=O)c1ccc(OC)c(OC)c1 | 14.1%
COc1cc(C(C)=O)ccc1OCC(=O)Nc1ccc(C)c(S(=O)(=O)N2CCCCCC2)c1 | -26.3%
NC(=O)c1ccsc1NC(=O)COC(=O)C1CCCN1C(=O)c1cccs1 (stereo not drawn) | -63%
CC(NC(=O)CN1CCN(c2cccc(Cl)c2)CC1)c1ccccc1 (stereo not drawn) | 4.34%
Cc1ccc(NC(=O)C2CCCN(c3ncnc4c3nc3n4CCCCC3)C2)nc1 (stereo not drawn) | -62.5%
CC1CN(CC(O)COc2ccc(C#N)cc2)CCN1CC(O)COc1ccc(C#N)cc1 (stereo not drawn) | -77.2%
CCCCOc1cccc(C(=O)Nc2ccccc2N2CCCC2)c1 | 5.59%
COc1ccc([N+](=O)[O-])cc1NC(=O)C(C)OC(=O)C1CC(=O)N(Cc2ccco2)C1 (stereo not drawn) | -57.4%
CCC(=O)N1CCc2cc(Br)cc(S(=O)(=O)N3CCCCC3CC)c21 (stereo not drawn) | 0.791%
Cc1ccc(OCC(=O)Nc2ccc(S(=O)(=O)Nc3ccccn3)cc2)cc1C | 24.4%
Cc1oc(-c2ccccc2)nc1CS(=O)CC(=O)O (stereo not drawn) | 10.2%
Nn1cnnc1SCC(=O)Nc1ccc(C2CCCCC2)cc1 | 12.5%
O=c1c2ccccc2nc(SCc2ccccc2)n1CC1CCCO1 (stereo not drawn) | -6.67%
CC1CCCN(C(=O)c2ccccc2OC2CCN(S(C)(=O)=O)CC2)C1 (stereo not drawn) | 11.1%
CCOCCCNC(=O)c1ccc(NC(=O)C2=CSCCO2)cc1 | 15.4%
Cc1ccc2[nH]c3c(=O)n(CCN4CCOCC4)cnc3c2c1 | -17.5%
Br.C=CCN1CCc2cccc3c2[C@H]1Cc1ccc(O)c(O)c1-3 | -19.3%
COc1cc(OC)cc(-c2nnc(SCc3cccc(C(=O)O)c3)o2)c1 | 8.29%
Cc1c(C(=O)N2CCC(Cc3ccccc3)CC2)sc2ncnc(N3CCC(C)CC3)c12 | 8.19%
COc1ccc(-c2onc(C)c2C)cc1S(=O)(=O)NCCc1ccco1 | -41.8%
CCCN(Cc1ccccc1)C(=S)Nc1ccc(OC(F)F)cc1 | -41%
Cc1ccc(C)c(Cn2nnc3c(=O)[nH]c(C4CCCN(C(=O)c5cccs5)C4)nc32)c1 (stereo not drawn) | 0.859%
O=C(NC1CCN(Cc2cccc([N+](=O)[O-])c2)CC1)c1ccccc1 | -53.7%
